High-throughput results from PubChem.
The list is not random: actives were taken first. Their share in the collection is about 9.2%.
ELG1 repair inh – ELG1-dependent DNA repair inhibition; HEK293T ELG1-luciferase reporter, luminescence, 16 h; DNA damage induced by 5-fluorouridine; Potency, µM (highest dose often 46.1 µM), without a hit: top-dose activity change, negative = inhibition, hits mostly inhibitors; 330,000 tested, 2.3% active; AID 504467; further: on the % scale 0 is the no-effect control and ±100 the full control effect; nearly all actives have a fitted effect of over 55% in size
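Quantitative HTS, concentration-response format. 2,000 cells/well co-treated with 5-fluorouridine and compound, 16 hr in 5% CO2 at 37 °C; ONE-Glo luminescence read after 30 min.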
FLuc counter – inhibits or activates purified firefly luciferase, miR-21 counter-screen; 360,000 tested, 6.9% active; P08659; Potency, µM (titrated, usually from 57.5 µM), for inactives: at the highest dose activity change, negative = inhibition, actives largely listed as inhibitors; purified FLuc, Km substrates, luminescence inhibition;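 further: plate controls were vehicle for no effect and reference inhibitor for full effect; nearly all actives have a fitted effect of over 55% in size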
Target sequence (P08659 whole entry, looked up): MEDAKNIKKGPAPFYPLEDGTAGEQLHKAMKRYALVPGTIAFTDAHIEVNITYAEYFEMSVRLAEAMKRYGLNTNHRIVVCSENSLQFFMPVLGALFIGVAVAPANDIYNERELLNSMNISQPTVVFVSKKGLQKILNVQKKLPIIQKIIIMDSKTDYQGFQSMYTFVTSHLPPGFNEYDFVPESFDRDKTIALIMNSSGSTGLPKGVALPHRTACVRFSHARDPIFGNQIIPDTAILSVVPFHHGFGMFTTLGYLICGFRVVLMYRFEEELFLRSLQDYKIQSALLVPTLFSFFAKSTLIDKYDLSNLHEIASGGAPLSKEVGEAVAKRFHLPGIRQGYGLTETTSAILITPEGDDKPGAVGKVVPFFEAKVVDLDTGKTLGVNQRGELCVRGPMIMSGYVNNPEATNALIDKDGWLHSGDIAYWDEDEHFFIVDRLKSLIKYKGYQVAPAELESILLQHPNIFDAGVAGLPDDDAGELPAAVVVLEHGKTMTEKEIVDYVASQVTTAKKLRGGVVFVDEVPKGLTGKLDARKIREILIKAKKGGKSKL
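Biochemical qHTS of compounds, final roughly 60 µM downward over six points, against 10 nM purified firefly luciferase using Km concentrations of substrates (10 uM D-luciferin, 10 uM ATP) in Tris acetate pH 7.5 buffer; luminescence output.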
SMN2 splice up – enhancers of SMN2 splice variant expression. 210,000 tested, 2.8% active. AID 1458. Potency, µM (titrated, usually from 46.1 µM), for the others: at the highest dose activity change, positive = activation, usual class: activators. HEK293 SMN2-luciferase splicing reporter, luminescence, 30-36 h; further: % of control where 0% means no effect; nearly all actives have a fitted effect of over 55% in size
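HEK293 cells carry an SMN2 minigene-luciferase reporter in which exon 7 inclusion puts luciferase in frame. Cells were seeded at 2000 cells/well, attached for 10-12 hours, then exposed to compounds for 30-36 hours at 37C before ONE-Glo luminescence.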
NPC1 prom act – activators of NPC1 promoter; AID 485313; 320,000 tested, 2.4% active; Potency, µM (highest dose often 9.22 µM), inactives show at the highest dose activation, most hits filed as activators; Huh7 NPC1 promoter luciferase reporter, 24 h; further: % of control where 0% means no effect; nearly all actives have a fitted effect of over 60% in size
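Huh7 cells stably carrying NPC1 promoter–luciferase, plated in Opti-MEM with 10% FBS for 2 h, were exposed to compound in DMSO for 24 h at 37 °C; luciferase reagent was added for 10 min and luminescence read.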
ELG1 genotoxic – induces genotoxicity in HEK293T cells with luciferase-tagged ELG1. HEK293T ELG1-luciferase reporter, luminescence, 16 h. Potency, µM (top dose mostly 46 µM), inactives show top-dose activity change, positive = activation, most hits filed as activators. 330,000 tested, 1.3% active. AID 504466; further: % of control where 0% means no effect; nearly all actives have a fitted effect of over 60% in size
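Genotoxic stress is detected as increased luminescence from luciferase-tagged ELG1 in HEK293T cells, measured with ONE-Glo after a 16 hr treatment at 37 °C.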
Rab9 promoter act – Rab9 promoter activation; Huh7 Rab9 promoter-luciferase reporter, luminescence, 24 h; Potency, µM (titrated, usually from 9.22 µM), for inactives: at the highest dose activation, negative = inhibition, actives largely listed as activators; 320,000 tested, 2.8% active; AID 485297; further: % of control where 0% means no effect; nearly all actives have a fitted effect of over 60% in size
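Huh7 cells stably carrying Rab9 promoter–luciferase reporter, plated 1500 cells/well, compound added after 2 h and incubated 24 h at 37 °C; luciferase luminescence then read after 10 min with detection reagent.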
ELG1 FLuc counter – luciferase inhibition in cell-free luciferin readout for ELG1 hits; shares compounds with ELG1 repair inh; cell-free firefly luciferase luminescence counter-screen, ViewLux; Potency, µM (highest dose often 46.1 µM), inactives show at the highest dose activity change, negative = inhibition, most hits filed as inhibitors; 350 tested, 3% active; further: on the % scale 0 is the no-effect control and ±100 the full control effect
ELG1-Luc inh – confirmation of human ELG1-dependent DNA repair inhibitors; HEK293T ELG1-luciferase levels, luminescence; cells co-treated with 5-fluorouridine; 670 tested, 68% active; Potency, µM (doses to about 46.1 µM), inactives show at the top dose activity change, negative = inhibition, usual class: inhibitors; shares compounds with ELG1 repair inh; AID 624248; further: on the % scale 0 is the no-effect control and ±100 the full control effect; nearly all actives have a fitted effect of over 55% in size
ELG1-Luc MMS – confirmation of human ELG1 repair inhibitors, MMS stimulated | Potency, µM (doses to about 46.1 µM), inactives show top-dose activity change, negative = inhibition, hits mostly inhibitors | shares compounds with ELG1 repair inh | HEK293T luciferase-tagged ELG1 level, MMS stimulated | AID 624249 | 670 tested, 53% active; further: on the % scale 0 is the no-effect control and ±100 the full control effect; nearly all actives have a fitted effect of over 60% in size
ELG1 5FU viab – confirmation of ELG1 repair inhibitors: viability with 5FU; shares compounds with ELG1 repair inh; cell viability with 5-FU, ELG1-dependent repair; Potency, µM (series often up to 46.1 µM), without a hit: top-dose activity change, negative = viability loss, hits mostly cytotoxic; 670 tested, under 10 active;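 further: ELG1-luc HEK293T cells cotreated with 5-fluorouridine at 10 µM final; viability measured 16 h after compound addition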
ELG1 MMS viab – confirmation of ELG1 repair inhibitors: viability with MMS. Potency, µM (doses to about 46.1 µM), inactives show at the highest dose activity change, negative = viability loss, actives largely listed as cytotoxic. shares compounds with ELG1 repair inh. Cell viability with MMS, ELG1-dependent DNA repair. 670 tested, 33% active;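 further: ELG1-luc HEK293T cells co-treated with 10 µM MMS; viability read 16 h after compound addition; on the % scale 0 is the no-effect control and ±100 the full control effect; nearly all actives have a fitted effect of over 60% in size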
Cell viab unstim – unstimulated viability counter-screen for ELG1 repair hits; shares compounds with ELG1 repair inh; cell viability counter-screen, unstimulated, luminescence; Potency, µM (top dose mostly 45.9 µM), without a hit: at the highest dose activity change, negative = loss of viability, actives largely listed as cytotoxic; 900 tested, 8% active;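 further: compound exposure lasted 16 hours before reading; on the % scale 0 is the no-effect control and ±100 the full control effect; nearly all actives have a fitted effect of over 55% in size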
FLuc enzyme – counter-screen for ELG1 repair inhibitors: firefly luciferase inhibition. shares compounds with ELG1 repair inh. purified firefly luciferase, luminescence counter-screen. Potency, µM (top dose mostly 57.5 µM), inactives show at the highest dose activity, negative = inhibition, hits mostly inhibitors. 350 tested, 10% active; further: on the % scale 0 is the no-effect control and ±100 the full control effect
* = called active by the depositor; ? = inconclusive; · = no result given. The call rests on the fitted dose curve; in most records, active means well fitted curve in the direction sought with a large enough effect; inconclusive means small, poorly fitted or top-dose-only effect, or another doubt; inactive means no such curve, though single readings can be large; an effect the other way counts as inactive or inconclusive. Potency means the concentration at half of the fitted maximal effect.

SMILES	ELG1 repair inh	FLuc counter	SMN2 splice up	NPC1 prom act	ELG1 genotoxic	Rab9 promoter act	ELG1-Luc inh	ELG1-Luc MMS	ELG1 5FU viab	ELG1 MMS viab	Cell viab unstim	others
CN(C)c1ccc(N=Nc2ccc(/C=C/c3ccnc4ccccc34)cc2)cc1	·	·	·	·	·	·	·	·	·	·	?
O=C1NC(c2ccc(Cl)cc2)Oc2ccccc21 (stereo not given)	-1.7%	3.9%	·	-6.8%	8.3%	-3.1%	·	·	·	·	·
COc1cc(/C=C/c2nc(N)nc(-c3ccccc3O)n2)cc(OC)c1OC	2.91µM*	-12.2%	7.2%	-1.5%	-0.6%	-0.5%	2.23µM*	7.05µM*	-4.4%	?	?
CCC(C)N(CC(=O)Nc1cccc(C)c1C)C(=O)CCl (stereo not given)	4.61µM*	1.4%	-71.3%	-45.9%	-22.1%	-42.3%	14.1µM*	1.58µM*	?	7.05µM*	28.1µM*
COc1cc(NC(=O)C2CCC(CNc3c(N4CCCCC4)c(=O)c3=O)CC2)cc(OC)c1 (stereo not given)	?	-1.9%	11.4%	-2.0%	9.7%	0.2%	11.2µM*	-7.7%	?	-16.3%	?	ELG1 FLuc counter=-8.8%;FLuc enzyme=-5.6%
Cc1ccccc1CNC(=O)CCSCc1cnn(-c2ccccc2)c1-n1cccc1	·	-14.2%	·	·	·	·	·	·	·	·	·
COCc1ccc(-c2c(-c3cc(OC)cc(OC)c3)oc(=O)c3cc(OC)c(OC)cc23)cc1	0.58µM*	?	·	18.7%	0.3%	-2.5%	5µM*	3.8%	?	-2.0%	?	ELG1 FLuc counter=32.2%;FLuc enzyme=?
O=C(CCN1C(=O)NC2(CCCC2)C1=O)Nc1ccc(-c2nc3ccccc3s2)cc1	?	·	·	0.891µM*	?	0.447µM*	·	·	·	·	?	ELG1 FLuc counter=120.1%;FLuc enzyme=3.66µM*
O=C1CC(C(=O)N2CCN(S(=O)(=O)c3cccc(F)c3)CC2)CN1Cc1ccccc1Cl (stereo not given)	-0.9%	-0.2%	·	-0.4%	0.5%	2.1%	·	·	·	·	·
Cc1ccc(C(C(=O)NCc2ccccc2)N(Cc2cccs2)C(=O)c2ccc3c(c2)OCCO3)cc1 (stereo not given)	2.91µM*	2.5%	-29.6%	0.7%	-7.5%	-0.2%	7.92µM*	7.92µM*	-10.0%	?	?	ELG1 FLuc counter=-4.3%;FLuc enzyme=-2.9%
COc1cc2c(C#CCCCO)c(-c3ccsc3)oc(=O)c2cc1OC	4.11µM*	·	·	·	5.3%	·	6.28µM*	?	-0.8%	?	?
Cc1nnc(C)c2c(C)n(-c3ccccc3N)c(C)c12	15.6%	-2.3%	·	-0.8%	1.5%	-1.0%	·	·	·	·	·
Cc1cc(C)cc(N=Cc2c(O)c3ccccc3oc2=O)c1	13.6%	-11.0%	-9.0%	-6.5%	4.2%	2.7%	·	·	·	·	·
COCCNC(=O)CCn1c(=O)c2cc(OC)c(OC)cc2n(CC(=O)Nc2ccccc2OC)c1=O	·	0.4%	-12.4%	·	·	·	·	·	·	·	·
COc1ccc(NC(=O)C2CCN(c3ncnc4c3nc3n4CCCCC3)CC2)c(OC)c1	4.61µM*	-11.9%	·	-0.5%	-5.0%	-0.9%	7.92µM*	31.5µM*	?	?	?	ELG1 FLuc counter=?;FLuc enzyme=-9.4%
COc1ccccc1CN(Cc1nc2ccccc2c(=O)[nH]1)S(=O)(=O)c1ccc2ccccc2c1	3.66µM*	1.0%	-39.2%	-3.6%	-17.6%	1.6%	7.91µM*	6.28µM*	?	15.8µM*	17.7µM*
CCOc1ccccc1/C=N/NC(=O)c1ccc(Cn2cc([N+](=O)[O-])cn2)o1	1.5%	6.0%	5.8%	-2.5%	1.5%	-5.1%	·	·	·	·	·
O=C(Nc1ccc(F)cc1)C1CCN(S(=O)(=O)c2ccc3[nH]c(=O)oc3c2)CC1	?	2.0%	·	-0.7%	5.2%	1.9%	·	·	·	·	·
O=C(OCc1cccc(F)c1)c1ccc2c(c1)-c1ccccc1C2=O	?	-16.1%	-2.8%	20.1%	10.9%	13.6%	·	·	·	·	·
Cc1cc(C(=O)CSC(C)c2nc3ccccc3c(=O)[nH]2)c(C)n1C (stereo not given)	-4.9%	-0.6%	-20.0%	-14.8%	-0.6%	-5.6%	·	·	·	·	·
CC1=C(C(=O)Nc2ccccc2C)C(c2ccccn2)n2nc(SCc3ccccc3F)nc2N1 (stereo not given)	·	-2.1%	-1.2%	·	·	·	·	·	·	·	·
O=C(Nc1c2c(nn1-c1ccc(F)cc1)CS(=O)(=O)C2)c1ccc(S(=O)(=O)N2CCOCC2)cc1	7.3%	-1.0%	-28.0%	0.1%	-1.1%	1.0%	·	·	·	·	·
CCN(CC(=O)Nc1c(F)cccc1F)C(=O)C1CC1	1.3%	-0.3%	·	-6.1%	3.1%	-4.8%	·	·	·	·	·
COc1cc(/C=C(\C#N)C(=O)Nc2cccc(C(=O)O)c2)ccc1OCc1ccc(F)cc1	?	-14.4%	·	-0.9%	20.6µM*	-1.4%	·	·	·	·	5.3%
Cc1ccccc1-n1c(SCC(=O)c2c(N)n(C)c(=O)n(C)c2=O)nc2sc3c(c2c1=O)CCCC3	1.64µM*	2.8%	-7.1%	-6.9%	-0.1%	-5.7%	2.5µM*	-16.9%	?	-1.1%	-15.8%	ELG1 FLuc counter=-6.9%;FLuc enzyme=-2.0%
